# Legend:
# Assay in all cases: DAPPL (digital affinity profiling via proximity ligation, sequencing); 10 mM Tris-HCl pH 7.5, 50 mM NaCl, 1 mM DTT, 4% glycerol, room temperature, 30 min; GST-TFs on glutathione beads, 16-mer random dsDNA library, 0.1% formaldehyde crosslink after washing; high values mean tight binding
# [1] = molecular target: T1, FEV (Homo sapiens, UniProt Q99581 1-238); conditions: protein: recombinant; tags: N-terminal GST; dsDNA, one strand shown
# T1 sequence: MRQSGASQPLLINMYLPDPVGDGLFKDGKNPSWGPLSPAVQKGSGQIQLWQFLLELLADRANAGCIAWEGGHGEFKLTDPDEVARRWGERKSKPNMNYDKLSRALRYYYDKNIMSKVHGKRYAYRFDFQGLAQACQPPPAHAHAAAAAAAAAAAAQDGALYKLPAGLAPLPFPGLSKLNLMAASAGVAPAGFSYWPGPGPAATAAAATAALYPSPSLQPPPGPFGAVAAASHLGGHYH
# How it was run: (§1)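 Human transcription factors were made in yeast as GST fusions, captured on glutathione beads and barcoded with DNA. With a tag-only sample included, the pool was incubated with 200 nmole of a random double-stranded 16-mer DNA library in Tris/NaCl/DTT/glycerol buffer at room temperature for 30 min, then crosslinked with 0.1% formaldehyde after washing, ligated by proximity, amplified and sequenced. For binding signal, each hexamer's read frequency for a factor is divided by its frequency for the tag-only sample.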
# [2] = molecular target: ETV5 (Homo sapiens, UniProt P41161 1-510); conditions: protein: recombinant; tags: N-terminal GST; dsDNA, one strand shown
# How it was run: as §1
# [3] = molecular target: HSF1 (Homo sapiens, UniProt Q00613 1-529); conditions: protein: recombinant; tags: N-terminal GST; chain copies: 3; dsDNA, one strand shown
# How it was run: as §1
# [4] = molecular target: T2, SPIC (Homo sapiens, UniProt Q8N5J4 1-248); conditions: protein: recombinant; tags: N-terminal GST; dsDNA, one strand shown
# T2 sequence: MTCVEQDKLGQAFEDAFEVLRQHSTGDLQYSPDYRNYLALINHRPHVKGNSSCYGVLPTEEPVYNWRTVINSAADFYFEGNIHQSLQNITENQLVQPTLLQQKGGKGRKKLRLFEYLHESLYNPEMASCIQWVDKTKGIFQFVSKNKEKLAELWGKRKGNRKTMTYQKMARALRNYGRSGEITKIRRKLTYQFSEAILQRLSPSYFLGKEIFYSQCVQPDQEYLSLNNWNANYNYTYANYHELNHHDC
# How it was run: as §1
# [5] = molecular target: ELF4 (Homo sapiens, UniProt Q99607 1-663); conditions: protein: recombinant; tags: N-terminal GST; dsDNA, one strand shown
# How it was run: as §1
# [6] = molecular target: T3, ELK4 (Homo sapiens, UniProt P28324-2 1-405); conditions: protein: recombinant; tags: N-terminal GST; dsDNA, one strand shown
# T3 sequence: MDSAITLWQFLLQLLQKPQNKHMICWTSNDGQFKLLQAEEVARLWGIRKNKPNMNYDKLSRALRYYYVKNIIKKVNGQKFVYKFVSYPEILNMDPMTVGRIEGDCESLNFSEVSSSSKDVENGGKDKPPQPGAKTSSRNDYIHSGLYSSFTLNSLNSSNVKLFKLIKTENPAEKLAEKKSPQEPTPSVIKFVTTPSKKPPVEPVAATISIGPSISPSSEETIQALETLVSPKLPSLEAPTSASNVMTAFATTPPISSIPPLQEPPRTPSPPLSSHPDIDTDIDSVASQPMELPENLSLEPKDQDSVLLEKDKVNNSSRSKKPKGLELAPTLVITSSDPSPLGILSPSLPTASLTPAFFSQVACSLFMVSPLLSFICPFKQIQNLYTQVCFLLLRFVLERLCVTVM
# How it was run: as §1
# [7] = molecular target: T4, ETV2 (Homo sapiens, UniProt O00321 1-342); conditions: protein: recombinant; tags: N-terminal GST; dsDNA, one strand shown
# T4 sequence: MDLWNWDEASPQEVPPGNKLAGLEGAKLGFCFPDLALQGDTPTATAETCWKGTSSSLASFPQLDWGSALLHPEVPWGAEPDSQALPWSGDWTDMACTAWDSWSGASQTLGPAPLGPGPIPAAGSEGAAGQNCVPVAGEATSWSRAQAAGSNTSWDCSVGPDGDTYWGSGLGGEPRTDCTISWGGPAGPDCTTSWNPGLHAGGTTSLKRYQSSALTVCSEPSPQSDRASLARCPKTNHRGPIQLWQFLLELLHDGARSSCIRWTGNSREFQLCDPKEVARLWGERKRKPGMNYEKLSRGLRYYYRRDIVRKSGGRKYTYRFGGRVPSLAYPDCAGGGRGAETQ
# How it was run: as §1
# [8] = molecular target: T5, ELF3 (Homo sapiens, UniProt P78545 1-371); conditions: protein: recombinant; tags: N-terminal GST; dsDNA, one strand shown
# T5 sequence: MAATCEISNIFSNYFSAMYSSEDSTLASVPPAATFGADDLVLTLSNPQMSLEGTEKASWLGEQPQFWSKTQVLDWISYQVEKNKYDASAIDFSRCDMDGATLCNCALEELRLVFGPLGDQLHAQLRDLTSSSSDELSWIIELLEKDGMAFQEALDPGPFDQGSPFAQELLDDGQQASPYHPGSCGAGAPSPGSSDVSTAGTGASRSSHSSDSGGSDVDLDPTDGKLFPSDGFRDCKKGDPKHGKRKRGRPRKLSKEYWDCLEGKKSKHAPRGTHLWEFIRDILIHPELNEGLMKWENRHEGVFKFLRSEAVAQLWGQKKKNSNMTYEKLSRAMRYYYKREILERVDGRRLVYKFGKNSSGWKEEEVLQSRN
# How it was run: as §1
# [9] = molecular target: CRX (Homo sapiens, UniProt O43186 1-299); conditions: protein: recombinant; tags: N-terminal GST; dsDNA, one strand shown
# How it was run: as §1
# [10] = molecular target: ETV1 (Homo sapiens, UniProt P50549 1-477); conditions: protein: recombinant; tags: N-terminal GST; dsDNA, one strand shown
# How it was run: as §1
# HSF1, sequence (Q00613 whole entry): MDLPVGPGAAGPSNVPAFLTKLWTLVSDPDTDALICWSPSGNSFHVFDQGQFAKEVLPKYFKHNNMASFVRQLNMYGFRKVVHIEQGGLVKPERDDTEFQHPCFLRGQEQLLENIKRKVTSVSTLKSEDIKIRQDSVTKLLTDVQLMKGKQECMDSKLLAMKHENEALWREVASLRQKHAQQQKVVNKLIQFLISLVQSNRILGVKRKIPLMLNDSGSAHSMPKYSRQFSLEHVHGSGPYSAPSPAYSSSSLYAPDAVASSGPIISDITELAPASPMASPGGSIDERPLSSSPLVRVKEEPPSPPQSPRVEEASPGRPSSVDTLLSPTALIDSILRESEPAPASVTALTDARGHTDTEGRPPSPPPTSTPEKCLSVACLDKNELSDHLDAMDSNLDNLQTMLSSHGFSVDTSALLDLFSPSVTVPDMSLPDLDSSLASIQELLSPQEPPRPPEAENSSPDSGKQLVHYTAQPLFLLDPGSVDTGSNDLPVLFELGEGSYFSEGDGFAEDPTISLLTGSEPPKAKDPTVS
# CRX, sequence (O43186 whole entry): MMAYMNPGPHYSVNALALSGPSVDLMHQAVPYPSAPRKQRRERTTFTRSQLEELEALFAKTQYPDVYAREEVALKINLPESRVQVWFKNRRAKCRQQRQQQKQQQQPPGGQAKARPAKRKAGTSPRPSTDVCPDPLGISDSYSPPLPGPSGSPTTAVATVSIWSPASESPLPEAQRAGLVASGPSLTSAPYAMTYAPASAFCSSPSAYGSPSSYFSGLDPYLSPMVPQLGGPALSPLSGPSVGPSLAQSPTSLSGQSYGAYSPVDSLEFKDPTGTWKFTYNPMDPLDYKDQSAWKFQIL
# ELF4, sequence (Q99607 whole entry): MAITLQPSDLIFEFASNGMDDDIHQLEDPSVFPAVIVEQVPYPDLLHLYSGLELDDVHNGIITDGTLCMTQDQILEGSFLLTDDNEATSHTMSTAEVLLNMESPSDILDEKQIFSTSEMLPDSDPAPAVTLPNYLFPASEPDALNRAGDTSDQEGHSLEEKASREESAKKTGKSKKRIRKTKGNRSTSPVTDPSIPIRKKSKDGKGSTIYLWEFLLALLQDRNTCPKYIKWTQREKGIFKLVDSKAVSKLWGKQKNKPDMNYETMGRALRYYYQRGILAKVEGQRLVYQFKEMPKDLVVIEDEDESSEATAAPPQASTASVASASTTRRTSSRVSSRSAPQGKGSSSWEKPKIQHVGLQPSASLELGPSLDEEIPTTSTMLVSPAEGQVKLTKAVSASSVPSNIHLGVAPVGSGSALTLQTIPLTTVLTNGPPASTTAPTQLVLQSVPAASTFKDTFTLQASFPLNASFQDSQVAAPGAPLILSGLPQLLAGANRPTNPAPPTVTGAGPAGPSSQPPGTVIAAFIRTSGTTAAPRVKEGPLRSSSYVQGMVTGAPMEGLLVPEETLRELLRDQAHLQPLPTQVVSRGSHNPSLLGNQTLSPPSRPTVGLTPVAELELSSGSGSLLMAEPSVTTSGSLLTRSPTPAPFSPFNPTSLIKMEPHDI
# ETV5, sequence (P41161 whole entry): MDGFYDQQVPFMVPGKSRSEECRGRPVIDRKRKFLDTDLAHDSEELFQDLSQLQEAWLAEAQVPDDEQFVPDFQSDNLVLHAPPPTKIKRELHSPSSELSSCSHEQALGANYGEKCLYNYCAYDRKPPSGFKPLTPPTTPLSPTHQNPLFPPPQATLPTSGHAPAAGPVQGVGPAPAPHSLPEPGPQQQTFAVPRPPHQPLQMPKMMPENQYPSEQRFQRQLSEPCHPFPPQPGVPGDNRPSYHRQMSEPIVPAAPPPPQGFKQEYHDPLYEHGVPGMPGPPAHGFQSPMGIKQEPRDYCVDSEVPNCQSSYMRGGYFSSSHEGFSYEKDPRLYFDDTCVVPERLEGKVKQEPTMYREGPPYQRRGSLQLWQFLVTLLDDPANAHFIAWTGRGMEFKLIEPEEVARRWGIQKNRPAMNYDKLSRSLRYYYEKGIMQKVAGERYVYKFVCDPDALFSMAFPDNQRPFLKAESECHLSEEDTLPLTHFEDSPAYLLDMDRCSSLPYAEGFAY
# ETV1, sequence (P50549 whole entry): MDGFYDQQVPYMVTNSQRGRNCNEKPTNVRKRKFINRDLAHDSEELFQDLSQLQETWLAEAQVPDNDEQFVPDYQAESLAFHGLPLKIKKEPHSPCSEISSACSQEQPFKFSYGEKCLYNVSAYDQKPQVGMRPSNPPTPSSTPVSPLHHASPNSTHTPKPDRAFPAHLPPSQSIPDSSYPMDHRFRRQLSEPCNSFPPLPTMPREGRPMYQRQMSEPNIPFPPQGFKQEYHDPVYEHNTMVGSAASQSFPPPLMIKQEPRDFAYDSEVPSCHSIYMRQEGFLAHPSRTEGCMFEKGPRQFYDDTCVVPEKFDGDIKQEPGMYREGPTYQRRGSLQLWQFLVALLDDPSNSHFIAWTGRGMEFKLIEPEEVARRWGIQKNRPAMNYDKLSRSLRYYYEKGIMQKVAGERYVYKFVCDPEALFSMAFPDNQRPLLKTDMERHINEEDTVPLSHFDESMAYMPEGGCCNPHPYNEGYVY
sequence,measurement,setting,value
AACTAC,binding signal,[1],"1.35 fold enrichment (6-mer frequency, TF over GST control)"
same,binding signal,[2],"1.38 fold enrichment (6-mer frequency, TF over GST control)"
same,binding signal,[3],"1.22 fold enrichment (6-mer frequency, TF over GST control)"
same,binding signal,[4],"1.35 fold enrichment (6-mer frequency, TF over GST control)"
same,binding signal,[5],"1.39 fold enrichment (6-mer frequency, TF over GST control)"
same,binding signal,[6],"1.32 fold enrichment (6-mer frequency, TF over GST control)"
same,binding signal,[7],"1.42 fold enrichment (6-mer frequency, TF over GST control)"
same,binding signal,[8],"1.31 fold enrichment (6-mer frequency, TF over GST control)"
same,binding signal,[9],"1.2 fold enrichment (6-mer frequency, TF over GST control)"
same,binding signal,[10],"1.34 fold enrichment (6-mer frequency, TF over GST control)"
